Source: PubChem (several laboratories)
Hits are enriched below; roughly 2.9% of the tested compounds scored in any of these assays.
Myeloid diff 2 – induction of myeloid progenitor differentiation, primary screen, cell-based, flow cytometry, MLPCN library. ER-HoxA9 myeloid progenitors, lysozyme-GFP differentiation. calls only at 10 µM. 360,000 compounds, 1% hits. AID 624256, 2012;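 active means normalized GFP-positive differentiation at or above the plate's own cutoff, the solvent-only control mean plus 3 SD; inconclusive means no clear call, values can overlap the other calls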;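 further: cells exposed to compound for four days before flow analysis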
ABHD5-PLIN5 inh – ABHD5-PLIN5 interaction inhibitors, primary screen, cell lysate, split luciferase complementation, luminescence; inhibition, % at 4 µM; Perilipin-5 (Homo sapiens) + 1-acylglycerol-3-phosphate O-acyltransferase ABHD5 (Homo …; Split G. princeps luciferase complementation, 4 h; 360,000 compounds, 0.78% hits;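 active means inhibition above the mean inhibition across every tested compound plus 3 SD, cut at about 22% in these data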;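 further: 0% = DMSO only wells and the 100% control is not disclosed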
Cardio protect – cardioprotection against H2O2-induced cell death, primary screen, uHTS, H9c2 cells, ATPLite luminescence | H9c2 cardiomyocytes, H2O2 injury protection, 2 h | protection from H2O2 cell death, % at 20 µM | 360,000 compounds, 0.63% hits | AID 588492, 2011;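 active means compounds giving at least 50% protection of heart cells from peroxide-induced death in the single-dose screen, raw or plate-pattern-corrected value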;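 further: 0% = DMSO wells with peroxide and 100% = DMSO wells without peroxide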
Rtt109 Vps75 – inhibitors of C. albicans Rtt109/Vps75 HAT, primary screen, biochemical, ThioGlo CoA-SH fluorescence, plate reader. AID 540336, 2011. purified Rtt109/Vps75, 4 h. inhibition, % at 34.9 µM. 330,000 compounds, 0.16% hits;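 active means inhibition of at least 50% in every replicate; inconclusive means best replicate reaches 50% inhibition but some replicates fall short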
Target sequence (Q5AAJ8 whole entry, looked up): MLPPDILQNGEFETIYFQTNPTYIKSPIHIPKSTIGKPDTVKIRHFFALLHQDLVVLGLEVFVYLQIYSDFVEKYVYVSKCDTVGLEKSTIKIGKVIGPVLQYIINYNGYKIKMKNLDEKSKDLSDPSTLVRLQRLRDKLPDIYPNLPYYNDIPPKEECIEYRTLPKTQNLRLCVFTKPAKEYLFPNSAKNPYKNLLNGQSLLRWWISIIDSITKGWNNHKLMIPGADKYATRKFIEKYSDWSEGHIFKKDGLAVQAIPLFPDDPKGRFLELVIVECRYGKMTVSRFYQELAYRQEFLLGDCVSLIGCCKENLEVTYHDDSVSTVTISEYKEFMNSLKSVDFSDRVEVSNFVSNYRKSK
sPLA2-III inh – human group III sPLA2 inhibitors, primary screen, biochemical, QFRET, BODIPY PC-A2 liposome substrate | QFRET BODIPY PC-A2 liposome hydrolysis, fluorescence | inhibition, % at 12.2 µM | 370,000 compounds, 0.56% hits;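 active means inhibition above mean plus 3 SD of compounds lying within the high and low control bounds, cut at about 19% in these data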;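 further: 0% = median of test compound wells and 100% = no enzyme DMSO wells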
DAGLB inh – DAGLB lipase inhibitors, primary screen, biochemical, fluorescence, HTS. Diacylglycerol lipase-beta (Homo sapiens), Q8NCG7. HEK293T DAGLB membrane lysate, EnzChek fluorogenic substrate. inhibition, % at 5.17 µM. 340,000 compounds, 0.059% hits. AID 504411, 2011; in the data active means inhibition above about 34%;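 further: 0% = enzyme with vehicle and 100% = wells lacking enzyme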
hGIII sPLA2 conf – human group III sPLA2 inhibitors, confirmation, biochemical, QFRET, triplicate. shares compounds with sPLA2-III inh. recombinant hGIII-sPLA2, BODIPY PC-A2 QFRET fluorescence. inhibition, % at 12.2 µM. 2,000 compounds, 34% hits. AID 743280, 2014;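 active means mean inhibition across triplicates above the hit cutoff set in the earlier primary screen, cut at about 19% in these data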;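 further: 0% = enzyme with DMSO and 100% = DMSO wells lacking enzyme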
535nm interf – 535nm fluorescence optical interference, confirmation, artefact control for HGIII-sPLA2 inhibitor project, biochemical, QFRET. shares compounds with sPLA2-III inh. BODIPY FL product fluorescence interference. inhibition, % at 12.2 µM. 2,000 compounds, 8.5% hits;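 active means average inhibition above the solvent-only control mean plus 3 SD, cut at about 6% in these data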;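 further: 0% = DMSO with substrate plus product and 100% = DMSO with substrate alone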
BODIPY interf DR – 535nm fluorescence optical interference, dose response, artefact control for HGIII-sPLA2 inhibitor project, biochemical, QFRET. shares compounds with sPLA2-III inh. BODIPY FL product fluorescence interference, cell-free. IC50, µM. 240 tested, under 10 active. AID 743455, 2014;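 active means IC50 at or below 10 µM; inactive means IC50 above 10 µM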
* hit, by the source's call; i = inactive; ? = inconclusive; / = no result shown; + = active, no number.

SMILES	Myeloid diff 2	ABHD5-PLIN5 inh	Cardio protect	Rtt109 Vps75	sPLA2-III inh	DAGLB inh	hGIII sPLA2 conf	535nm interf	others
COc1cc2c(cc1OC)C(c1ccc([N+](=O)[O-])cc1)NCC2 (stereo unspecified)	i	-4	-1	3	20*	-2	5	-8
O=C(c1ccc(C(F)(F)F)cc1)C1CCCN(C(=O)Cn2cncn2)C1 (stereo unspecified)	i	0	3	-6	1	2	/	/
O=C(CC(c1ccccc1)c1ccccc1O)N1CCCCC1 (stereo unspecified)	i	4	4	-5	4	-4	/	/
O=C(NC(=S)N(Cc1ccccc1)c1ccccn1)C1CCCCC1	i	-2	-2	7	24*	-1	8	-4
O=C(CNc1cccc(Br)c1)Nc1ccc(S(=O)(=O)N2CCCCC2)cc1	i	6	-8	/	-18	-6	/	/
Cc1cccc(NC(=S)NNC(=O)c2nn(C)cc2Cl)c1	i	-6	12	-2	37*	1	43*	1	BODIPY interf DR=>122
CCCCC(=O)Oc1cc(C)[nH]c(=O)c1[N+](=O)[O-]	i	2	3	-3	21*	1	1	-5
N#Cc1ccccc1Sc1ccccc1C(=O)Nc1ccc(Br)cc1	i	1	-6	0	-28	-5	/	/
CN(C)CCCN1C(=O)c2cccc3c(Br)ccc(c23)C1=O	i	-2	15	-9	2	1	/	/
CN1/C(=C\C(=O)Nc2ccc(F)cc2)C(C)(C)c2ccccc21	i	-6	-1	-8	31*	-5	28*	3	BODIPY interf DR=>122
COc1ccc(OC)c(NC(=O)CCN2CC(C)OC(C)C2)c1 (stereo unspecified)	i	2	5	0	2	-1	/	/
Cc1cc(N2CCOCC2)nc2ccc(NC(=O)CCC(=O)N3CCN(c4ccccc4)CC3)cc12	i	9	8	9	0	0	/	/
CN(C1=C(NC(=O)c2ccc(Cl)cc2)C(=O)c2ccccc2C1=O)c1ccccc1	?	5	-23	19	44*	25	49*	7.6*
CCOC(=O)c1c(C)[nH]c(C)c1C(=O)COC(=O)c1cccc(S(=O)(=O)NC)c1	i	1	2	7	-13	-1	/	/
S=C(Nc1ccccc1)Nc1nc2ccccc2n1CCOc1ccccc1	i	7	8	-13	21*	0	25*	0
C[C@H]1[C@@H](NS(=O)(=O)c2ccccc2[N+](=O)[O-])CC[C@@]23CCCN2C(=O)CCC[C@@H]13	/	/	/	/	-5	/	/	/
Cc1cccc(Nc2nnc(SCc3cc(=O)n4cc(C)ccc4n3)s2)c1	i	-6	4	-11	9	4	/	/
NC(c1csc(Nc2nncc3ccccc23)n1)C1CCCCC1 (stereo unspecified)	i	9	-12	/	20*	/	8	-21
COc1ccc(N2CCN(C(c3cccs3)C(C)NC(=O)c3ccc4c(c3)OCO4)CC2)cc1 (stereo unspecified)	i	-1	-2	-3	22*	-1	2	-14
CCC(Sc1nc2ccccc2s1)C(=O)Nc1nnc(C)s1 (stereo unspecified)	i	-3	-1	-3	19*	0	13	-7
CCOc1ccc(NC(=S)NC(=O)c2c(Cl)cnn2CC)c([N+](=O)[O-])c1	i	-3	-18	2	22*	-6	20*	-2
Cc1ccc(S(=O)(=O)N2CCCN(S(=O)(=O)C3CCS(=O)(=O)C3)CC2)cc1 (stereo unspecified)	i	2	0	4	-1	-2	/	/
Cc1cc(=O)[nH]c(SCC(=O)N2CCCC2)n1	i	-1	8	-5	20*	-1	0	-7
CCCN(CCC)C(=S)NC1CC2C=CC1C2 (stereo unspecified)	i	-3	-4	-8	13	-2	/	/
C/C(=N\NC(=O)CCCNc1ccccc1)c1ccncc1	i	1	-1	3	5	-3	/	/
SMILES	Myeloid diff 2	ABHD5-PLIN5 inh	Cardio protect	Rtt109 Vps75	sPLA2-III inh	DAGLB inh	hGIII sPLA2 conf	535nm interf	others
COc1ccc(-c2csc3nc[nH]c(=O)c23)cc1OC	i	1	0	5	-3	-1	/	/
Cc1cc(N2CCCC2)ccc1NC(=O)COc1cccc(C(F)(F)F)c1	i	-20	-18	3	22*	-3	35*	3	BODIPY interf DR=>122
Cc1cnc(NC(=O)CSc2nnc(C)n2N)s1	i	3	-3	2	22*	0	-1	-5
CCCC[C@@H](CNC)NC[C@H](NCCCCC1CCCCC1)C(C)C	?	12	-19	14	29*	2	-5	-28
COC(=O)C1=C(C(=O)OC)[C@@H]2N(C)c3ccccc3[C@@]23C[C@@H](C(=O)OC)N(C(=O)c2ccc(Br)cc2)C3=N1	i	1	-3	9	-1	3	/	/
Cc1ccc(S(=O)(=O)N2CCOCC2)cc1-c1n[nH]c(=S)n1-c1ccccc1	i	-2	3	1	23*	-1	11	-1
O=C(c1ccc(NC(=S)Nc2ccc(Cl)c(Cl)c2)cc1)N1CCCC1	i	-10	-17	-15	20*	1	6	-3
Cc1cc(C)c(O)c(-c2n[nH]c3c2C(c2cccc(O)c2)N(Cc2ccco2)C3=O)c1 (stereo unspecified)	i	-6	-18	5	24*	3	-49	0
COc1ccc(C(=O)NNC(=O)CSc2nc3c(c(=O)n(C)c(=O)n3C)n2C)cc1	i	-3	4	-1	1	2	/	/
Cc1ccc(NC(=O)Nc2cccc(C)n2)cc1	i	-11	-13	0	3	0	/	/
Cc1ccc(NC(=S)NNC(=O)c2nn(C)cc2Cl)cc1	i	-4	-10	6	34*	1	44*	2	BODIPY interf DR=>122
